Measured values as given in PubChem BioAssay (NCATS).
Results filed as inconclusive are left out. Activity calls are given as the source filed them. Unless noted, the call rests on the fitted dose curve; in most records, active means well fitted cell-killing curve with a large enough effect; inconclusive means small, poorly fitted or top-dose-only effect; inactive means flat fitted curve, though single readings scatter.

Columns and labels:
[1] = Cell Viability - LYMP2-002 (AID 977);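 further: series mostly up to about 92 µM; compound exposure lasted 24 h at 37 °C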
Summary of the method: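 Human lymphoblastoid cells, 2500/well, complete medium; 5 h 37 C settle; compound 24 h 37 C; CellTiter-Glo, 30 min RT; luminescence. Decrease in ATP = cytotoxicity; AC50 via Hill equation.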

[2] = Cell Viability - LYMP2-006 (AID 978);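 further: series mostly up to about 92 µM; cells exposed to compound for 24 hours; nearly all actives have a fitted effect of over 60% in size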
Summary of the method: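 In this cytotoxicity screen, the human lymphoblastoid line grew in complete medium with test compounds for 24 hr at 37 C. Cellular ATP served as the viability signal.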

[3] = Cell Viability - LYMP2-007 (AID 979);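 further: cells exposed to compound for 24 h before reading; nearly all actives have a fitted effect of over 60% in size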
Summary of the method: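 Cells are seeded at 2500 per well and rested 5 hr. Compounds are then added over a concentration series for 24 hr at 37 C. CellTiter-Glo is added for 30 min at room temperature before luminescence reading.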

[4] = Cell Viability - LYMP2-010 (AID 981);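 further: cells exposed to compound for 24 hours at 37 °C; nearly all actives have a fitted effect of over 55% in size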
Summary of the method: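 Steps: seed 2500 LYMP2-010 cells per well; incubate 5 hr at 37 C; add compound; incubate 24 hr at 37 C; add CellTiter-Glo, wait 30 min at room temperature; read luminescence. Concentration-response fitted to Hill equation for AC50.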

[5] = Cell Viability - LYMP2-012 (AID 982);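 further: cellular ATP by luciferase luminescence where a drop means cytotoxicity; cells exposed to compound for one day before reading; nearly all actives have a fitted effect of over 55% in size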
[6] = Cell Viability - LYMP2-014 (AID 983); further: series mostly up to about 92 µM; nearly all actives have a fitted effect of over 50% in size
Summary of the method: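 Cells are plated at 2500/well and left 5 hr at 37 C. Compounds are added across a concentration range and incubated 24 hr at 37 C in complete medium. CellTiter-Glo is added, and luminescence is read after 30 min at room temperature.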

[7] = Cell Viability - LYMP2-016 (AID 984);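 further: cells exposed to compound for 24 hours at 37 °C; nearly all actives have a fitted effect of over 55% in size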
Summary of the method: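 Concentration-dependent ATP depletion measured in LYMP2-016 lymphoblastoid cells, 24 h, 37 C; luciferase-based luminescent detection; Hill-equation AC50.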

[8] = Cell Viability - LYMP2-018 (AID 985);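 further: compound exposure lasted 24 hr at 37 °C; nearly all actives have a fitted effect of over 50% in size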
Summary of the method: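 Seed 2500 lymphoblastoid cells per well, incubate 5 hr at 37 C, add compound and incubate 24 hr at 37 C, add CellTiter-Glo, wait 30 min at room temperature, then read luminescence.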

[9] = Cell Viability - LYMP2-020 (AID 986); further: series mostly up to about 92 µM; nearly all actives have a fitted effect of over 55% in size
Summary of the method: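 Seed 2500 cells per well and incubate 5 hr at 37 C. Add compounds at a concentration series and incubate 24 hr at 37 C. Add CellTiter-Glo, wait 30 min at RT, read luminescence, and fit a Hill curve for AC50.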

[10] = Cell Viability - LYMP2-022 (AID 987); further: nearly all actives have a fitted effect of over 55% in size
Summary of the method: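 Cells were seeded at 2500 per well, rested 5 hr at 37 C, and treated with titrated compounds for 24 hr at 37 C. Cellular ATP was then quantified by luciferase luminescence, and AC50 values were derived from Hill-modelled concentration-response curves.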

[11] = Cell Viability - LYMP2-024 (AID 988); further: nearly all actives have a fitted effect of over 60% in size
Summary of the method: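 qHTS cytotoxicity, human lymphoblastoid line, complete medium; 24 h cpd treatment, 37 C; CellTiter-Glo ATP luminescence readout; tetraoctylammonium bromide positive control; AC50 via Hill fit.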

[12] = Cell Viability - LYMP2-026 (AID 989); further: nearly all actives have a fitted effect of over 50% in size
Summary of the method: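 Cells are seeded at 2500 per well and held 5 hr at 37 C. Compounds are added in concentration series for 24 hr, then CellTiter-Glo reagent is applied and luminescence read.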

[13] = Cell Viability - LYMP1-002 - Assay at 24 hr (AID 993)
Summary of the method: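 Acute toxicity is measured as concentration-dependent loss of cellular ATP in a human lymphoblastoid line (Coriell LYMP1-002) after 24 h treatment in complete medium. ATP is quantified by luciferase luminescence and AC50 derived by Hill modelling.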

[14] = Cell Viability - LYMP1-002 - Assay at 40 hr (AID 994); further: nearly all actives have a fitted effect of over 60% in size
Summary of the method: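 Cells are plated at 2500 per well and rested 5 hr at 37 C. Compounds are added and incubated 40 hr at 37 C. CellTiter-Glo reagent is added for 30 min at room temperature before luminescence is read.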

[15] = qHTS Assay for Identification of Small Molecule Inducers of Hypoxia Response (AID 2120; active means well fitted curve in the direction sought with a large enough effect in the signal ratio, with a control signal flat, not every such curve was filed as active; the % refers to the signal ratio)
Summary of the method: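 Cell-based qHTS for reporter induction: hypoxia response element controlled beta-lactamase in ME-180 cells. Compounds incubated 17 h at 37 degrees C; activity from blue/green (460/530 nm) ratio, inducers ranked by AC50.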

[16] = molecular target: Estrogen receptor (Homo sapiens) (UniProt P03372); assay: qHTS assay for small molecule antagonists of estrogen receptor alpha signaling (AID 588513; active means well fitted curve in the direction sought with a large enough effect in the signal ratio, with a control signal flat, not every such curve was filed as active; the % refers to the signal ratio)
Summary of the method: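 Antagonist-mode qHTS in ER-alpha-UAS-bla HEK 293 cells: compound titration, 0.5nM estradiol for 18 h, CCF4 fluorescence, Hill-derived IC50.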

[17] = molecular target: Estrogen receptor (Homo sapiens) (UniProt P03372); assay: qHTS assay for small molecule agonists of estrogen receptor alpha signaling (AID 588514; calls by dose curve; further: nearly all actives have a fitted effect of over 70% in size)
Summary of the method: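 Efficacy is expressed against 20 nM 17-beta-estradiol (100%) and DMSO basal (0%); EC50 from Hill equation. Assay: beta-lactamase reporter in ER-alpha-UAS-bla HEK 293 cells, 18 h compound incubation, CCF4 detection.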

[18] = Cell Viability - LYMP2-008 (AID 980); further: nearly all actives have a fitted effect of over 60% in size
Summary of the method: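 Cells seeded at 2500/well and rested 5 hr at 37 C; compounds added over a concentration range and incubated 24 hr at 37 C; CellTiter-Glo added, 30 min at room temperature; luminescence read and AC50 fitted with Hill model.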

Measured: Potency

Chain of Estrogen receptor (Homo sapiens) (P03372 whole entry, looked up): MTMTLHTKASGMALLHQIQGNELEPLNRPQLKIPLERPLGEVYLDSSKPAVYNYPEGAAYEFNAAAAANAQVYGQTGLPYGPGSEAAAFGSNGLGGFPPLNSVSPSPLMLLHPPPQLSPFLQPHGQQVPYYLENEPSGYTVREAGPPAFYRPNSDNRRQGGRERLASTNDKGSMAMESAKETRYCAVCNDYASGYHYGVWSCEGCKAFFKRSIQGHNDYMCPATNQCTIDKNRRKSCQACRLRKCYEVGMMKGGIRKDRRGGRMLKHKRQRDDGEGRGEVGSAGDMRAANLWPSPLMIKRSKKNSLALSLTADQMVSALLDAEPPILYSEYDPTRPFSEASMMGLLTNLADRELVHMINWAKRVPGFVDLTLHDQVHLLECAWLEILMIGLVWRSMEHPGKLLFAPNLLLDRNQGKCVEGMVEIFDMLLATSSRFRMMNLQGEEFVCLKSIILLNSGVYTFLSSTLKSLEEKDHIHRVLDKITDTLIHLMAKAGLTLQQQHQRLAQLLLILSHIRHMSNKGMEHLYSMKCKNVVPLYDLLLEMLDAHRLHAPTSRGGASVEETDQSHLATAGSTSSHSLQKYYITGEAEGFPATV

C(=C/c1ccccc1)/c1ccccc1
not listed: [18]
inactive: all other assays above

CC(C)N=C=NC(C)C
not listed: [4]
inactive: all other assays above

C1CCC2OC2C1 (centres undefined)
not listed: [7] | [8]
inactive: all other assays above

Cc1ccccc1C#N
not listed: [8]
inactive: all other assays above

Cc1ccc2oc(=O)ccc2c1
not listed: [4]
inactive: all other assays above

O=[N+]([O-])c1cccc(C(F)(F)F)c1
not listed: [7] | [13]
inactive: all other assays above

CC(C)CO
not listed: [8]
inactive: all other assays above

O=C1CCC(=O)O1
not listed: [14] | [18]
inactive: all other assays above

CCCCCCC(=O)O
not listed: [4] | [7]
inactive: all other assays above

Cc1cccc2ccccc12
not listed: [4]
inactive: all other assays above

O=C1NC(=O)c2cc([N+](=O)[O-])ccc21
not listed: [4]
inactive: all other assays above

ICCc1ccccc1
not listed: [4]
inactive: all other assays above

NC(=O)NC(N)=O
not listed: [8]
inactive: all other assays above

Cc1cscn1
not listed: [18]
inactive: all other assays above

CC(=O)Nc1ccc(C)cc1
not listed: [7] | [13]
inactive: all other assays above

CNc1ccc([N+](=O)[O-])cc1
not listed: [4]
inactive: all other assays above

C=C(C)C1CC=C(C)C(OC(C)=O)C1 (centres undefined)
not listed: [4]
inactive: all other assays above
